Reference: PMC7819943, “Rice protein-binding microarrays: a tool to detect cis-acting elements near promoter regions in rice”
In all, about 35,000 sequences were measured (“fluorescence intensity (a.u.)”: median about 10,000, highest 2% from about 52,000 on). The full list was thinned out, with the highest values kept by preference.

target: T1, OsWOX13 (Oryza sativa, UniProt Q5QMM3 1-267); assay: protein-binding microarray (RPBM); PBS, 2% BSA, 51.3 ng/ul salmon testes DNA, 50 uM zinc acetate, 200 nM TF, 25 C, 1 h; high values mean tight binding; conditions: protein: recombinant; tags: N-terminal polyhistidine and DsRed monomer fusion (pET32a); label: CyDye5-dUTP incorporated in the synthesized complementary strand; 3' TTTTT single-stranded linker to array surface; dsDNA, one strand shown
T1 sequence: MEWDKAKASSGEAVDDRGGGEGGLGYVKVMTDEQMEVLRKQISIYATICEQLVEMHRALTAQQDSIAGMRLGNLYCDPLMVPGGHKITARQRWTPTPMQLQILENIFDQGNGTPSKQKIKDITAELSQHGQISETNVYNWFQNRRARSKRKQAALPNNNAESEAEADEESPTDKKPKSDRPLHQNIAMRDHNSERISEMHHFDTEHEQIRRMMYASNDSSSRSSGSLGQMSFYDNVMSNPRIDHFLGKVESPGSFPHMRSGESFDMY
Procedure, shortened: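 The binding signal is fluorescence intensity per feature, in arbitrary units, read on an Axon 4000B scanner. Polyhistidine- and DsRed-tagged transcription factors (N-terminal fusions) from E. coli BL21-CodonPlus were purified on Ni–NTA and applied at 200 nM for 1 h at 25 °C to a double-stranded, BSA-blocked custom Agilent array in buffer with 50 µM zinc acetate.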

Going from “TTTGACAAATTTGACAACTCCTCTAGCTCCCACTGCTACTCGGAGTCACCTAGTGCAG” to “CTGTGATAATCTGTCTTCCTGTGATACCAGCACTGTTTCCCGGAGTCACCTAGTGCAG”, the binding signal falls from 38200 fluorescence intensity (a.u.) to 3340 fluorescence intensity (a.u.).

Going from “TGCTAGTTAAATTGGGATAAAATAATGGGCCCATTTATTTCGGAGTCACCTAGTGCAG” to “AGTGATTAGTAGCAGCAGAAAGAGTGGAAGATTTAGAGGACGGAGTCACCTAGTGCAG”, the binding signal rises from 4520 fluorescence intensity (a.u.) to 17800 fluorescence intensity (a.u.).

Compared with “TTTTCTTGATTAATTAAATATAAATTTGCATTTCATTTCACGGAGTCACCTAGTGCAG”, “TTATTGATTGATTGAATCAGACTGAAATTCCAAACCACGACGGAGTCACCTAGTGCAG” is higher in binding signal: 16900 fluorescence intensity (a.u.) for the first, 63100 fluorescence intensity (a.u.) for the second.

Compared with “ATTGCGTGCTTGATTAATTAGTTTCTACCAACAATTTCTCCGGAGTCACCTAGTGCAG”, “AATTAAATAAATTATAATTTATTTTATTGAGATTTGATTTCGGAGTCACCTAGTGCAG” is higher in binding signal: 8110 fluorescence intensity (a.u.) for the first, 41300 fluorescence intensity (a.u.) for the second.

Going from “TGCACCAATTTGATTGATACCAATTTGCTTTAATTTCGTCCGGAGTCACCTAGTGCAG” to “CAGAAACTGAAATACCAATTGATTCTTCCAATTCCCTGAACGGAGTCACCTAGTGCAG”, the binding signal falls from 57200 fluorescence intensity (a.u.) to 6740 fluorescence intensity (a.u.).

Going from “TTAAATTTAAATTTAAATTTAATTTTGAGATTTCTTTTCACGGAGTCACCTAGTGCAG” to “TATAATTGATTATTTTAATTTCTTTTGCTATTAATAGTCACGGAGTCACCTAGTGCAG”, the binding signal rises from 55700 fluorescence intensity (a.u.) to 64700 fluorescence intensity (a.u.).

First: TTAAATTTAAATTTGAGATTGATTTTGAGATATTTTCAACCGGAGTCACCTAGTGCAG
Second: CCCAAACGCCCTGAAATCAAATTGAATATTCCAATTTGCACGGAGTCACCTAGTGCAG
The binding signal of the first is higher: 38200 fluorescence intensity (a.u.) for the first, 4630 fluorescence intensity (a.u.) for the second.

First: ACAATTGATAGATTTGTCTGTTGCTTTGCTTTGATTCCTCCGGAGTCACCTAGTGCAG
Second: AAAATTTAATTGATTATATGCTAATAACTTTCTTGTTTTGCGGAGTCACCTAGTGCAG
The binding signal of the first is lower: 43800 fluorescence intensity (a.u.) for the first, 51600 fluorescence intensity (a.u.) for the second.

Going from “ATCGGCATGTTCACCAGCTCTGATTGGTAGTACGATTTTACGGAGTCACCTAGTGCAG” to “TAAATAAATGATTGGGCTTGTTAATGGGCTTCCTCTTCCTCGGAGTCACCTAGTGCAG”, the binding signal rises from 5140 fluorescence intensity (a.u.) to 41900 fluorescence intensity (a.u.).

First: CCCAAATAGAAGTAGAATTGAGACACTGAGTGGTGCAAAGCGGAGTCACCTAGTGCAG
Second: ATGATTGTTGGAGCAAGGCCCAGCCCAAGGTAGCGTACATCGGAGTCACCTAGTGCAG
The binding signal of the first is lower: 3400 fluorescence intensity (a.u.) for the first, 13400 fluorescence intensity (a.u.) for the second.

Compared with “TGTTACTAATTTATTTGGAGGCTTCATGGTTGACCTATTGCGGAGTCACCTAGTGCAG”, “GATAATTTGAACCATAGATTTATCATTCAAAGGCTATAAACGGAGTCACCTAGTGCAG” is higher in binding signal: 3440 fluorescence intensity (a.u.) for the first, 9720 fluorescence intensity (a.u.) for the second.

Compared with “GTAGCAATCAAATATGGGCCGGTCAATTGTTCGCGGTAGACGGAGTCACCTAGTGCAG”, “CATGGACAACAATCATTGCCTGTTACGCGCAAAGTTCTCGCGGAGTCACCTAGTGCAG” is higher in binding signal: 4130 fluorescence intensity (a.u.) for the first, 8490 fluorescence intensity (a.u.) for the second.

Going from “AGTATAATGACTGTTAGATCTCCATAAAACTGGCCACAAACGGAGTCACCTAGTGCAG” to “GCGATTAAATGTACAGTAAATAGGGATGAACAATATACGACGGAGTCACCTAGTGCAG”, the binding signal rises from 3510 fluorescence intensity (a.u.) to 3570 fluorescence intensity (a.u.).

First: AATCTTGGCAAATTTCCTTAATTTGAACCTACGTGTTAAACGGAGTCACCTAGTGCAG
Second: TGCATTGATTTGGTATAATTGACCATGCTTTGCGATGCAACGGAGTCACCTAGTGCAG
The binding signal of the first is lower: 5550 fluorescence intensity (a.u.) for the first, 57700 fluorescence intensity (a.u.) for the second.

Going from “ATCCTTATTAATTTAATTTAACAAAGTCAACTTGATTTCCCGGAGTCACCTAGTGCAG” to “CCTTAATTGTGGGGCTGACTGCTATTTTCTATATCATGTGCGGAGTCACCTAGTGCAG”, the binding signal rises from 23100 fluorescence intensity (a.u.) to 56000 fluorescence intensity (a.u.).

Going from “TTAATTGATTAATTTCCTTAACCAAATCTTGGCGACTTGACGGAGTCACCTAGTGCAG” to “GAATAATTATTACACAATGCTAATTAATTTCACAATATTGCGGAGTCACCTAGTGCAG”, the binding signal falls from 61200 fluorescence intensity (a.u.) to 38800 fluorescence intensity (a.u.).

Compared with “TAATATTTAATTTCTATCAACATCTGACTACTTAATATTGCGGAGTCACCTAGTGCAG”, “ATAATATTTAATATTTAATTAATTATGTGCTAATAAATCGCGGAGTCACCTAGTGCAG” is higher in binding signal: 7790 fluorescence intensity (a.u.) for the first, 14300 fluorescence intensity (a.u.) for the second.

Compared with “TCTTAATAATTATTTCTTAATTAATTCTGTGCTAATTGTGCGGAGTCACCTAGTGCAG”, “CATGGTGAATTGGTGATTTTATAATGATGCTAAGCTTTGACGGAGTCACCTAGTGCAG” is lower in binding signal: 54300 fluorescence intensity (a.u.) for the first, 4860 fluorescence intensity (a.u.) for the second.

Compared with “AGCAATGCAACGATTATTAATTTAATTTGCACATGTATTGCGGAGTCACCTAGTGCAG”, “CTATCTCATTGCTTAATTGGTCATATAATTGGGCTGAGTGCGGAGTCACCTAGTGCAG” is higher in binding signal: 5900 fluorescence intensity (a.u.) for the first, 16900 fluorescence intensity (a.u.) for the second.

First: AGCGATTAGTAAGTGGATTGGATCTAACTAAGCTTGCTACCGGAGTCACCTAGTGCAG
Second: CCTGCACAATCACTGGCTGATGCATCTGCAATGTCACCAACGGAGTCACCTAGTGCAG
The binding signal of the first is higher: 9310 fluorescence intensity (a.u.) for the first, 4350 fluorescence intensity (a.u.) for the second.

Compared with “TGGATTTGTATGTCTTAATTGAAGTTAGGCTATAAATTTGCGGAGTCACCTAGTGCAG”, “ATATTTAATTTGATACTACCTATAAACCGCACAAGCTGCACGGAGTCACCTAGTGCAG” is higher in binding signal: 10300 fluorescence intensity (a.u.) for the first, 16800 fluorescence intensity (a.u.) for the second.
